Consider eight compounds from PubChem BioAssay (NCI).

Common to all, as to experiment: NCI-60 one-dose screen, 48 h (100 = growth as untreated, 0 = no growth, -100 = all killed)
What all share (conditions): 10 µM unless noted

The subject of assay [1] is NCI-H23 lung.
In assay [2] the test system is NCI-H226 lung.
Assay [3] concerns NCI-H322M lung.
The test system of assay [4] is HOP-62 NSCLC.
Assay [5] relates to NCI-H460 lung.
Assay [6] deals with HOP-92 NSCLC.
In assay [7] the test system is NCI-H522 lung.
In assay [8] the test system is A549/ATCC NSCLC.
Assay [9] concerns 786-0 renal.
Assay [10] deals with COLO 205 colon.
In assay [11] the test system is DU-145 prostate.
The subject of assay [12] is K-562 leukemia.
Assay [13] deals with MALME-3M melanoma.
The test system of assay [14] is MDA-MB-231 breast.
The subject of assay [15] is RXF 393 renal.
The test system of assay [16] is SF-268 CNS.
Assay [17] concerns SF-295 CNS.
The subject of assay [18] is SF-539 CNS.
For assay [19], the system named is UACC-257 melanoma.
The test system of assay [20] is M14 melanoma.

Compounds without any hit were thinned out: in the full panel of roughly 83,000, 20% have a hit.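 48-hour exposure, single concentration, 96-well plates; percent growth endpoint where 0 means no net growth. Active: below 10.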 A number with no mark means an inactive call. The source made the active and inactive calls.

As for `COc1ccc2c(c1)nnc1c3cccnc3[nH]c21`, the growth in assay [1] was 25.5%; in assay [2], 19.7%; in assay [3], 43.3%; in assay [4], 6.44% (active); in [5], -49.4% (active); in assay [6], -36.5% (active). Besides, the growth in [7] is -34.4% (active); in [8], 40.8%; in assay [9], -37.2% (active); in assay [10] it was -62.3% (active); in assay [11] it was -18.3% (active); in [12] it was -41.1% (active). For the same compound, the growth in assay [13] is 11.4%; in assay [14], 0.316% (active); in [15] it was -67.2% (active); in assay [16], -24.8% (active); in assay [17], 39.8%; in [18] it was -48.7% (active). Also, the growth in assay [19] was 33.5%.

Take `O=C(Nc1ccc(-n2cc(-c3ccncc3)c(-c3ccc(O)c(Cl)c3)n2)cc1)Nc1ccc(Cl)c(C(F)(F)F)c1`: the growth was 16.2% in assay [1]; 50.2% in assay [2]; 27.3% in assay [3]; 28.3% in assay [4]; -1.85% (active) in assay [5]; -22.9% (active) in assay [6]. Besides, the growth is 9.38% (active) in [7]; 16.7% in [8]; -31.5% (active) in assay [9]; 41.3% in assay [10]; 29.5% in assay [11]; 17.1% in assay [12]. The growth in assay [13] was 13.3%; in [14] it was -39.7% (active); in [15], -74.4% (active); in assay [16], 18.4%; in [17] it was -10.3% (active); in assay [18], 13.7%. Besides, the growth in assay [19] was 47.5%.

As to `C=C1C(=O)O[C@H]2[C@H]1CC/C(C(=O)Nc1ccc(OC)c(C(N)=O)c1O)=C\CC[C@@]1(C)O[C@@H]21`, the growth in assay [1] is 73.4%; in assay [2], 61.3%; in assay [3] it was 108%; in assay [4] it was 85.1%; in assay [5] it was 92%; in assay [6] it was 26.4%. Besides, the growth in assay [7] was 5.78% (active); in assay [8], 77.8%; in [9], 43.1%; in assay [10] it was 10.7%; in assay [11] it was 36.3%; in [12], 22.9%. Besides, the growth was 21% in assay [13]; 58.4% in assay [14]; 3.02% (active) in [15]; 86.3% in assay [16]; 94.9% in assay [17]; 60.5% in [18]. The growth in assay [19] is 51.1%.

For `Cc1cc(SCc2ccc(Cl)cc2Cl)nc(SCc2ccc(Cl)cc2Cl)n1`, the growth in assay [1] is 98.2%; in assay [2], 96%; in assay [3], 96.5%; in assay [4], 108%; in assay [5] it was 104%; in assay [6], 112%. The growth in assay [7] was 89.1%; in assay [8] it was 96.6%; in assay [9], 103%; in assay [10], 113%; in assay [11], 105%; in assay [12], 110%. The growth in assay [13] is 88.9%; in assay [14], 101%; in [15] it was 108%; in [16], 102%; in assay [17], 95.8%; in [18] it was 98%. For the same compound, the growth is 98.8% in assay [19] and 97.5% in assay [20].

Take `COc1cc(/C=C/C(=O)c2c(C)n([O-])c3cc(C)c(C)cc3[n+]2=O)cc(OC)c1OC`: the growth in [1] was 72.7%; in assay [2], 82.8%; in assay [3], 67.6%; in assay [4], 74.6%; in assay [5], 35.4%; in [6], 41.5%. In addition, the growth in assay [7] was 33.6%; in [8], 65.9%; in assay [9], 23.1%; in [10], 70.1%; in [11] it was 50.5%; in assay [12] it was 21.7%. For the same compound, the growth in assay [13] was 86%; in assay [14], 67.8%; in [15] it was 54.2%; in [16], 79.9%; in [17] it was 71.7%; in assay [18] it was 80.2%. In addition, the growth was 100% in assay [19] and 48.7% in assay [20].

As for `Cc1cn([C@]2(CF)O[C@H](CO)C2C)c(=O)[nH]c1=O` (stereo not given in full), the growth is 111% in [1]; 111% in assay [2]; 108% in assay [3]; 62.8% in assay [4]; 125% in [5]; 107% in [6]. Also, the growth in assay [7] was 87.1%; in [8], 109%; in assay [9], 101%; in [10], 108%; in assay [11], 124%; in [12] it was 104%. Also, the growth in [13] is 113%; in assay [14], 116%; in [15], 101%; in [16] it was 112%; in [17], 121%; in [18], 110%. The growth in assay [19] is 103%; in assay [20], 118%.

Consider `O=C(C[n+]1ccccc1Cl)c1ccc2c(c1)CCCC2`, for which the growth in assay [1] is 92%; in [2], 112%; in assay [3] it was 106%; in [4], 90.6%; in assay [5], 107%; in [6], 95.1%. Moreover, the growth in assay [7] is 87.4%; in assay [8], 85.6%; in assay [9], 75.5%; in [10] it was 56.3%; in assay [11], 97.1%; in assay [12], 82.9%. Besides, the growth in [13] was 81.8%; in assay [14] it was 99.7%; in [15], 95.8%; in assay [16] it was 99.5%; in [17], 99.4%; in assay [18] it was 97.6%. The growth in [19] is 101%.

As to `Nc1ncnc2c1c(-c1ccc(Oc3ccccc3)cc1)nn2C[C@H]1SSC[C@@H]1O`, the growth in [1] is 53.2%; in [2], 22.9%; in [3], 46.9%; in [4] it was 49.7%; in [5], 22%; in assay [6], -2.99% (active). In addition, the growth was -3.56% (active) in [7]; 31% in [8]; 66.2% in [9]; 6.71% (active) in assay [10]; 48% in assay [11]; 5.41% (active) in assay [12]. In addition, the growth was -48.4% (active) in assay [13]; 61.4% in assay [14]; 28.7% in assay [15]; 43.4% in assay [16]; 48.4% in assay [17]; 38% in assay [18]. In addition, the growth in assay [19] was 9.88% (active).
